Experiment: adipocyte viability effects, profiling panel, cell-based, 3T3-L1 adipocytes, calcein-AM fluorescence, 48 h, basal (AID 1163)
Details: 3T3-L1 adipocytes viability, higher = more signal
Further: test concentration not given here.

Compound | z-score
COC(=O)[C@H](C)NC(=O)CC=C[C@@H](C)[C@@H]1C=C[C@H](O)[C@@H](CO)O1 | -0.586
CCN1C(=O)[C@H]2[C@H]3[C@H](O)[C@H](O)CC(=NOC[C@@H](O)COCc4ccco4)[C@H]3CC[C@H]2C1=O | 0.47
O=C1[C@H]2[C@H]3[C@H](O)[C@H](O)CC(=NOC[C@@H](O)COCc4ccco4)[C@@H]3CC[C@H]2C(=O)N1Cc1ccc2c(c1)OCO2 | 0.0548
Cc1ccc(S(=O)(=O)N[C@@H]2COC(=O)CC=C[C@@H](C)[C@H](NS(=O)(=O)c3ccc(C)cc3)COC(=O)[C@H](C)NC(=O)CC=C[C@H]2C)cc1 | -0.0454
COC(=O)CC=C1c2ccccc2[C@H](OC)[C@H]1C | -0.116
CCN(CC)CC(O)CN1CCCCc2nc(C)c(C)cc21 (stereo unspecified) | -0.054
CC(C)CON=C1C[C@@H](O)[C@@H](O)[C@@H]2[C@@H]3C(=O)N(Cc4ccccc4)C(=O)[C@@H]3CC[C@H]12 | 0.785
COc1ccc(OC[C@H]2CN3[C@@H](CC[C@@H](C)[C@@H]3c3ccc(Br)cc3)C(=O)O2)cc1 | 0.0118
O=C1[C@H]2[C@H]3[C@H](O)[C@H](O)CC(=NOCc4ccccc4)[C@H]3CC[C@H]2C(=O)N1C1CCCCC1 | -0.228
CCOC(=O)CCN1C(=O)[C@H]2[C@H]3[C@H](O)[C@H](O)CC(=NOCC=C(C)CCC=C(C)C)[C@H]3CC[C@H]2C1=O | -1.23
CC(=O)OC[C@H]1O[C@H](CC=NOC(C)CN2CCCc3nc(C)c(C)cc32)C=C[C@@H]1OC(C)=O (stereo partly specified) | 0.114
CCOC(=O)[C@H](CC(C)C)NC(=O)CCC1CC(OC(=O)NCc2ccc3c(c2)OCO3)CC2(CCCC(COC(=O)NCCc3ccccc3OC)O2)O1 (stereo partly specified) | -0.837
COc1ccc(COC(=O)NN=C2C[C@@H](O)[C@@H](O)[C@@H]3[C@@H]4C(=O)N(Cc5ccc6c(c5)OCO6)C(=O)[C@@H]4CC[C@H]23)cc1 | -0.243
COc1cccc([C@H](O)Cn2cc(-c3ccc(CON=C(C)C)cc3)nn2)c1 | -0.374
CO[C@@H]1C=CCC(=O)N[C@@H](C)C(=O)OC[C@@H](NS(=O)(=O)c2ccc(C)cc2)[C@H](C)C=CCC(=O)OC[C@H]1C | 0.37

Experiment: HepG2 cell viability effects, profiling panel, calcein-AM fluorescence, 48 h, basal (AID 1164)
Details: higher = more signal

Compound | z-score
COC(=O)CC=C[C@@H](C)[C@@H](C=NOC[C@@H](C)[C@H](OCc1ccccc1)C(C)C)NS(=O)(=O)c1ccc(C)cc1 | -0.692
COc1cccc([C@H]2Oc3ccc(OC)cc3C(=NO[C@@H](C)c3cc(-c4c(C)cc(C)cc4C)no3)[C@@H]2O)c1 | -1.08
CCN1C(=O)[C@H]2[C@H]3[C@H](O)[C@H](O)CC(=NNC(=O)OCc4ccccc4)[C@H]3CC[C@H]2C1=O | -0.0764
CC(=O)OC[C@H]1O[C@H](CCON=C(C)CCN2CCCc3nc(C)c(C)cc32)C=C[C@@H]1OC(C)=O | -0.667
CCOC(=O)[C@H](Cc1ccccc1)NC(=O)CCC1CC(OC(=O)NCc2cccc3ccccc23)CC2(CCCC(COC(=O)NCCOc3ccccc3)O2)O1 (stereo partly specified) | -0.175
CC(CCN1CCCc2nc(C)c(C)cc21)=NOC[C@@H](O)COCc1ccco1 | -0.496
CC(CCC(=O)OC[C@H]1O[C@H](C#Cc2ccccc2)C=C[C@@H]1Oc1ccc(C)cc1)=NO[C@H](C)c1cn([C@@H]2COC[C@H]2O)nn1 | 0.669
C[C@H]1C=CCC(=O)OC[C@H](C)C(=O)N2CCC[C@H]2C(=O)OC1 | -0.51
CC(=O)OC[C@H]1O[C@@H](ON=C2[C@H]3CCn4c(=O)n(-c5ccccc5)c(=O)n4[C@H]3[C@H](O)[C@@H]3O[C@H]23)[C@H](OC(C)=O)[C@@H](OC(C)=O)[C@@H]1OC(C)=O | 0.707
C[C@@H](c1ccccc1)N1C(=O)[C@H]2[C@H]3[C@H](O)[C@H](O)CC(=NNC(=O)OCc4ccccc4)[C@@H]3CC[C@H]2C1=O | -0.468
CCOC(=O)CCN1C(=O)[C@H]2[C@H]3[C@H](O)[C@H](O)CC(=NNC(=O)OCC)[C@H]3CC[C@H]2C1=O | -0.418
O=C1[C@H]2[C@H]3[C@H](O)[C@H](O)CC(=NOC[C@@H](O)COCc4ccco4)[C@@H]3CC[C@H]2C(=O)N1C1CCCCC1 | 0.444
CC(=O)OC[C@H]1O[C@H](CCON=C(C)C)C=C[C@@H]1OC(C)=O | -0.0004
COC(=O)[C@@H]1CC[C@H](C)[C@@H](c2ccc(C)cc2)N1C(=O)c1ccc(C=NOC[C@H]2O[C@H](c3ccccc3)C=C[C@@H]2Oc2ccc(OC)cc2)cc1 | -0.195
C=C(C)C(=O)OC[C@H]1CN2[C@@H](CC[C@@H](C)[C@@H]2c2ccc(Br)cc2)C(=O)O1 | 1.33
CCOC(=O)[C@H](Cc1ccccc1)NC(=O)CCC1CC(OC(=O)NCc2cccc3ccccc23)CC2(CCCC(COC(=O)NCCc3ccccc3OC)O2)O1 (stereo partly specified) | -0.521
CCOC(=O)[C@H](CC(C)C)NC(=O)CCC1CC(OC(=O)NCc2ccc3c(c2)OCO3)CC2(CCCC(COC(=O)NCCC(C)C)O2)O1 (stereo partly specified) | -0.231
CC(C)CON=C1C[C@@H](O)[C@@H](O)[C@@H]2[C@@H]3C(=O)N(C(C)(C)C)C(=O)[C@@H]3CC[C@@H]12 | -0.337

Compound | z-score
COc1ccc(O[C@H]2C=C[C@@H](c3ccccc3)O[C@@H]2COC(=O)CCC(C)=NOC[C@@H](O)COCc2ccco2)cc1 | 0.599
CC(C)(C)N1C(=O)[C@H]2[C@H]3[C@H](O)[C@H](O)CC(=NOC[C@@H](O)COCc4ccco4)[C@@H]3CC[C@H]2C1=O | -0.274
CC(CCN1CCCCc2nc(C)c(C)cc21)=NO[C@@H](C)c1cc(-c2c(C)cc(C)cc2C)no1 | 0.148
COC(=O)[C@H](C)NC(=O)CC=C[C@@H](C)[C@@H]1C=C[C@H](O)[C@@H](CO)O1 | 0.583
CCN1C(=O)[C@H]2[C@H]3[C@H](O)[C@H](O)CC(=NOC[C@@H](O)COCc4ccco4)[C@H]3CC[C@H]2C1=O | -0.0911
O=C1[C@H]2[C@H]3[C@H](O)[C@H](O)CC(=NOC[C@@H](O)COCc4ccco4)[C@@H]3CC[C@H]2C(=O)N1Cc1ccc2c(c1)OCO2 | 0.579
Cc1ccc(S(=O)(=O)N[C@@H]2COC(=O)CC=C[C@@H](C)[C@H](NS(=O)(=O)c3ccc(C)cc3)COC(=O)[C@H](C)NC(=O)CC=C[C@H]2C)cc1 | 0.428
COC(=O)CC=C1c2ccccc2[C@H](OC)[C@H]1C | -0.379
CCN(CC)CC(O)CN1CCCCc2nc(C)c(C)cc21 (stereo unspecified) | 0.776
CC(C)CON=C1C[C@@H](O)[C@@H](O)[C@@H]2[C@@H]3C(=O)N(Cc4ccccc4)C(=O)[C@@H]3CC[C@H]12 | -0.155
COc1ccc(OC[C@H]2CN3[C@@H](CC[C@@H](C)[C@@H]3c3ccc(Br)cc3)C(=O)O2)cc1 | -0.227
O=C1[C@H]2[C@H]3[C@H](O)[C@H](O)CC(=NOCc4ccccc4)[C@H]3CC[C@H]2C(=O)N1C1CCCCC1 | 0.734
CCOC(=O)CCN1C(=O)[C@H]2[C@H]3[C@H](O)[C@H](O)CC(=NOCC=C(C)CCC=C(C)C)[C@H]3CC[C@H]2C1=O | 0.536
CC(=O)OC[C@H]1O[C@H](CC=NOC(C)CN2CCCc3nc(C)c(C)cc32)C=C[C@@H]1OC(C)=O (stereo partly specified) | -0.806
CCOC(=O)[C@H](CC(C)C)NC(=O)CCC1CC(OC(=O)NCc2ccc3c(c2)OCO3)CC2(CCCC(COC(=O)NCCc3ccccc3OC)O2)O1 (stereo partly specified) | 0.0138
COc1ccc(COC(=O)NN=C2C[C@@H](O)[C@@H](O)[C@@H]3[C@@H]4C(=O)N(Cc5ccc6c(c5)OCO6)C(=O)[C@@H]4CC[C@H]23)cc1 | 0.53
COc1cccc([C@H](O)Cn2cc(-c3ccc(CON=C(C)C)cc3)nn2)c1 | 0.206
CO[C@@H]1C=CCC(=O)N[C@@H](C)C(=O)OC[C@@H](NS(=O)(=O)c2ccc(C)cc2)[C@H](C)C=CCC(=O)OC[C@H]1C | 0.495

Source: PubChem BioAssay
